Source: PubChem BioAssay (SRMLSC)
In the library only some 6.8% were active in any assay of this set; here they are far more common.
NADH coupling = inhibitors of enzymes used to reach an NAD/NADH endpoint; coupled PK/LDH NADH assays, four targets; IC50, µM (doses to about 10 µM), for the others: top-dose inhibition; hit rate 0.02% among 65,000;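 active means single-dose screening hits from any of four coupled enzyme assays that gave an IC50 when retested across doses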;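 further: the DPM-DC format reads NADH fluorescence rather than 340 nm absorbance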
Spn PMK inh = blocks S. pneumoniae phosphomevalonate kinase; purified PMK, PK/LDH-coupled NADH absorbance 340 nm; AID 539; hit rate 0.49% among 65,000; inhibition, % at 10 µM;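 active means top-ranked compounds by inhibition in the single 10 µM screen, taking a fixed number of the strongest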;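 further: 0% = full reaction with DMSO carrier and 100% = background rate without enzyme reaction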
Spn DPM-DC inh = blocks S. pneumoniae diphosphomevalonate decarboxylase. calls only at 10 µM. purified DPM-DC, PK/LDH coupled NADH fluorescence. hit rate 0.49% among 65,000;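 active means the 320 compounds with the highest percent inhibition in the single-dose primary screen, excluding strongly autofluorescent ones, cut at about 32% in these data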;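 further: kinetic rate of NADH fluorescence loss reporting ADP formed by the decarboxylase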
Spn MK inh = blocks S. pneumoniae mevalonate kinase. purified MK, PK/LDH-coupled NADH absorbance 340 nm. inhibition, % at 10 µM. hit rate 0.48% among 65,000;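 active means ranked among the strongest by inhibition in the single 10 µM screen, a fixed top-ranked set picked for dose follow-up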
Autofluor 339 = intrinsic fluorescence of library compounds, ex339/em460 – biochemical, MLSMR library, data from DPM-DC assay, artefact control, profiling panel; compound autofluorescence, ex339/em460 nm, NADH buffer; stronger effect = higher value; 1 = no-compound wells, NADH background; fluorescence fold increase at 10 µM; hit rate 5.5% among 65,000;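 active means at 10 µM, mean starting fluorescence two-fold or more over control wells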;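 further: signal is the first read of a kinetic run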
A340 absorber = compounds absorbing at 340 nm. compound absorbance at 340 nm, fold over control. 65,000 tested, under 10 active. AID 708. fold change at 10 µM;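 active means at 10 µM dose, initial 340 nm absorbance at least 2 fold that of control wells; inactive means change under 2 fold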;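 further: initial absorbance extrapolated from kinetic A340 decline of NADH oxidation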
* marks the source's active call; other numbers are inactive results; i = inactive; . = no result shown; + = active, no number.

SMILES | NADH coupling | Spn PMK inh | Spn DPM-DC inh | Spn MK inh | Autofluor 339 | A340 absorber
O=C(NCCN1CCOCC1)c1ccc2c(c1)ncn2C1CCCCC1 | 7% | 13 | i | 8 | 1.1 | 1
CCOC(=O)c1c(C(F)(F)C(F)(F)C(F)(F)C(F)(F)F)n[nH]c1C | 3% | 6 | i | 0 | 1 | 1
O=C(CSc1nnc2c(Cl)cc(C(F)(F)F)cn12)Nc1ccc2c(c1)OCO2 | 3% | 0 | i | 10 | 1.1 | 1
COc1cc2cc(CN(CCO)S(=O)(=O)c3ccccc3Cl)c(=O)[nH]c2cc1OC | 15% | 6 | i | 8 | 3.1* | 1
CC(=O)N1CCC2(CC1)CC(=O)c1cc(OCC(=O)NCc3ccc(C)cc3)ccc1O2 | 3% | 12 | . | 0 | 3.5* | 1
CCc1ccc(NC(=O)c2cnc3scc(C)n3c2=O)cc1 | 26% | 4 | + | 14 | 1.2 | 1.2
CC(=O)NC1N=C(C)N(c2ccccc2)C1=O (stereo not drawn) | 9% | 28* | i | 0 | 1.1 | 1.1
Cc1ccc2cc(CN(CCO)Cc3nnnn3Cc3ccc(F)cc3)c(=O)[nH]c2c1 | 6% | 14 | i | 1 | 1.1 | 1
COC(=O)c1cc(OC)c(OC)cc1NC(=O)Nc1ccccc1OC | 14% | 13 | . | 15 | 2.1* | 1
CCOC(=O)N1CCN(S(=O)(=O)c2ccc(F)cc2)CC1 | 7% | 12 | i | 9 | 1.2 | 1
COc1ccc(-c2cn3cccnc3n2)cc1NC(=O)C1CCCC1 | 12% | 19 | . | 4 | 4.8* | 1.1
Cc1ccc(NC(=O)N2CCC(c3nc4c(nnn4Cc4cccc(Cl)c4)c(=O)[nH]3)CC2)cc1 | 3% | 5 | i | 4 | 1.1 | 1
COc1ccc(-c2cc(=O)n(-c3nc4ccccc4[nH]3)[nH]2)cc1 | 11% | 4 | i | 9 | 1.6 | 1
CC(O)COc1ccc(/C(=N/O)c2ccccc2)cc1 (stereo not drawn) | 22% | 0 | + | 18 | 1 | 1
CCN(C(=O)c1cc2cc(OC)ccc2oc1=O)c1ccccc1 | 7% | 10 | i | 7 | 1.4 | 1.1
Cc1csc2ncc(C(=O)Nc3ccon3)c(=O)n12 | 6% | 11 | . | 0 | 4.8* | 1.1
N#Cc1c2c(c(NCCCN3CCOCC3)n3c1nc1ccccc13)CCC2 | 12% | 17 | i | 7 | 3* | 1
O=S(=O)(Nc1cccc2ccccc12)N1CCCC1 | 9% | 8 | i | 3 | 2.5* | 1
CCc1ccc(C2C3=C(CC(C)(C)CC3=O)Nc3c2c(=O)[nH]c2nc(C)nn32)cc1 (stereo not drawn) | 0% | 0 | . | 0 | 3.4* | 1.1
COC(=O)c1ccc(Nc2ncnc3c2cnn3-c2cccc(C)c2)cc1 | 4% | 7 | . | 0 | 2.1* | 1.1
Cc1sc2ncnc(NCC(c3ccco3)N(C)C)c2c1C (stereo not drawn) | 29% | 30* | i | 56* | 1.1 | 1.1
COc1cccc(C2=CC(c3ccc(N(C)C)cc3)n3ncnc3N2)c1 (stereo not drawn) | 10% | 8 | i | 13 | 2.1* | 1.1
Cc1nc2c(c(=O)n1Cc1ccccc1Cl)c1nc3ccccc3nc1n2Cc1ccco1 | 7% | 7 | i | 13 | 2.3* | 1.1
N#C/C(Cn1c[n+](NC(=O)Nc2ccccc2)cn1)=N/O | 5% | 5 | i | 9 | 1.1 | 1
CC(C)c1ccccc1OCCNS(C)(=O)=O | 0% | 0 | i | 1 | 1.1 | 1.1
SMILES | NADH coupling | Spn PMK inh | Spn DPM-DC inh | Spn MK inh | Autofluor 339 | A340 absorber
O=c1oc2c(CN3CCCCCC3)c(O)ccc2cc1-c1nc2ccccc2[nH]1 | 3% | 5 | . | 0 | 4.7* | 1.1
CCOC(=O)CC(=O)CSc1nc2c(c(C)c1C#N)CCC2 | 9% | 16 | i | 0 | 2.7* | 1
Cc1ccc(NC(=O)C2C3C=CC4(CN(Cc5cccnc5)C(=O)C24)O3)cc1F (stereo not drawn) | 3% | 2 | i | 6 | 1.1 | 1
CCCc1ccc2c(N)c(C#N)sc2n1 | 7% | 8 | . | 5 | 2.1* | 1.1
COC(=O)c1ccc(-c2cc(C(=O)O)c3cc4c(cc3n2)OCCO4)cc1 | 9% | 15 | . | 3 | 4.9* | 1.2
Cc1ccccc1OCCNC(=O)CNC(=O)c1ccccc1O | 7% | 9 | . | 4 | 3.7* | 1
COc1ccc(NCc2nnc(SCC#N)n2-c2ccccc2OC)cc1 | 6% | 10 | i | 8 | 1.1 | 1
CSc1nc2[nH]c3c(c2c2nnnn12)CCCC3 | 4% | 8 | . | 0 | 2.3* | 1.1
Cc1ccc2c(c1)c1c(n2CC(O)Cn2c(C)nc3ccccc32)/C(=N\O)CCC1 (stereo not drawn) | 4% | 7 | i | 5 | 1.1 | 0.99
Cc1cc(-c2ccccc2)c(C#N)c(N)n1 | 4% | 8 | . | 10 | 2.4* | 1
Cn1c(=O)c2c(nc(NCCO)n2CCc2ccccc2)n(C)c1=O | 7% | 11 | i | 7 | 1.2 | 1
Nc1ccc[n+](Cc2ccccn2)c1 | 8% | 20 | i | 4 | 2.1* | 1.1
Fc1ccc(COc2ccc(/C=N/n3cnnc3)cc2)cc1 | 4% | 10 | i | 3 | 1.2 | 1.1
CCCOC(=O)Cc1n[nH]c(=O)[nH]c1=O | 20% | 10 | + | 5 | 0.55 | 0.96
COc1ccc2c(c1)c(C(=O)OCCN(C)C)c(C)n2C | 6% | 10 | i | 9 | 1.1 | 1
CC(C(=O)N(C1CC1)C1(C(=O)Nc2ccccc2)CCCC1)N1C(=O)c2ccccc2C1=O (stereo not drawn) | 4% | 11 | i | 0 | 1.1 | 1
Cc1ccc(S(=O)(=O)Nc2cc(C)nn2-c2ccccc2)cc1 | 4% | 5 | i | 7 | 1.1 | 1
CCCCS(=O)(=O)Nc1ccc(Cc2ccncc2)cc1 | 4% | 7 | i | 5 | 1.1 | 1
Fc1ccc2[nH]c3c(N4CCN(C5CCCCC5)CC4)ncnc3c2c1 | 3% | 2 | . | 3 | 2.3* | 1.1
COCCn1c(=NC(=O)c2ccc3c(c2)OCO3)c(C#N)cc2c(=O)n3cccc(C)c3nc21 | 3% | 9 | i | 0 | 1.3 | 1.1
COCCn1c(-c2ccco2)nc2nc3ccccc3nc21 | 4% | 7 | . | 7 | 3* | 1
O=C(C1CCCCC1)N1CCC(c2nc3c(nnn3Cc3ccccc3Cl)c(=O)[nH]2)CC1 | 6% | 10 | + | 9 | 1.1 | 1
COc1ccc(-c2cc(C(F)F)n3ncc(C(=O)NCC4CCCO4)c3n2)cc1 (stereo not drawn) | 4% | 5 | . | 6 | 3* | 1
COCCCn1c(-c2ccsc2)nc2c1c(=O)[nH]c(=O)n2Cc1ccccc1 | 9% | 20 | i | 6 | 1.2 | 0.98
CC(C)Cn1nc(NC(=O)C(C)(C)C)c2cc3ccccc3nc21 | 6% | 5 | i | 0 | 1.7 | 1
CN(C(=O)C1CCOC1)c1nnc(-c2cnccn2)s1 (stereo not drawn) | 9% | 14 | i | 0 | 1.3 | 1
CCOc1ccc(-c2cc(C(=O)O)c3ccccc3n2)c(OCC)c1 | 6% | 0 | i | 6 | 1.8 | 1.1
CC(CCc1ccccc1)NCC(O)c1ccc(O)c(C(N)=O)c1 (stereo not drawn) | 2% | 0 | . | 6 | 2.5* | 1
